{
  "source": "PubChem BioAssay (EPA / NIEHS)",
  "key": {"[1]": {"test_system": "zebrafish Androgen Receptor (AR), gene 100005148", "assay": "ATG_zfAR_XSP1: Attagene TRANS-FACTORIAL Multi-Species (XSP1) HepG2 Assay for zebrafish Androgen Receptor (AR) (AID 2283771)", "how_it_was_run": "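Gain-of-signal versus DMSO was measured as reporter transcripts quantified by RT-PCR, fluorescent labelling and capillary electrophoresis after 24 h chemical exposure. The cells were HepG2 expressing a chimeric zebrafish AR-GAL4, co-stimulated with 3 nM 6-alpha-fluorotestosterone.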"}, "[2]": {"biological_target": "zebrafish Estrogen Receptor (ESR1), esr1 (gene 259252) (UniProt P57717)", "sequence (P57717 whole entry, looked up, the tested form may be a part)": "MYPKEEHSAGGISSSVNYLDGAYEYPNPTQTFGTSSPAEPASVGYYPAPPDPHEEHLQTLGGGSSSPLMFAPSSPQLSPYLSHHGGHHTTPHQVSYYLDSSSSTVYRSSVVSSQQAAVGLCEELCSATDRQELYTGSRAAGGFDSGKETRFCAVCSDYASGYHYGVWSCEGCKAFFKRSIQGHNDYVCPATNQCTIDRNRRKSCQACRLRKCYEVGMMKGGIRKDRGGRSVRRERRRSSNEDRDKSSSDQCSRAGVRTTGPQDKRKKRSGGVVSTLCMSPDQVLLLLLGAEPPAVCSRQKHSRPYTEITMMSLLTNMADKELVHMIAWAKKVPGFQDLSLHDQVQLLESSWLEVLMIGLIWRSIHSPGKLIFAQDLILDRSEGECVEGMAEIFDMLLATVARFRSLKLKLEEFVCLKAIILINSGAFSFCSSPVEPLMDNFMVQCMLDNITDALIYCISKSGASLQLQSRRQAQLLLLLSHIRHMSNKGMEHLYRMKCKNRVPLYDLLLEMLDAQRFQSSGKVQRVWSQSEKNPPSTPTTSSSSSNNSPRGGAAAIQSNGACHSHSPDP", "assay": "ATG_zfER1_XSP1: Attagene TRANS-FACTORIAL Multi-Species (XSP1) HepG2 Assay for zebrafish Estrogen Receptor (ESR1) (AID 2283772)", "how_it_was_run": "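Reporter mRNA induction, gauged via RT-PCR/capillary electrophoresis fluorescence relative to DMSO controls, in HepG2 cells transiently carrying GAL4-UAS reporter units; 24 h dosing.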"}, "[3]": {"test_system": "zebrafish Estrogen Receptor (ESR2B), gene 317733", "assay": "ATG_zfER2b_XSP1: Attagene TRANS-FACTORIAL Multi-Species (XSP1) HepG2 Assay for zebrafish Estrogen Receptor (ESR2B) (AID 2283773)", "how_it_was_run": "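Medium contained 3 nM 6-alpha-fluorotestosterone. Reporter mRNA induction by exogenous zebrafish ER2b-Gal4 chimera was read 24 h post-dose in transiently transfected HepG2 cells, using RT-PCR, fluorescent labelling, HpaI digestion and capillary electrophoresis.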"}, "[4]": {"test_system": "frog Estrogen Receptor (ESR2), gene 100174814", "assay": "ATG_frER2_XSP1: Attagene TRANS-FACTORIAL Multi-Species (XSP1) HepG2 Assay for frog Estrogen Receptor (ESR2) (AID 2283774)", "how_it_was_run": "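Reporter mRNA from a multiplexed TRANS system, measured by RT-PCR with fluorescent labelling and capillary electrophoresis, 24 hours after chemical exposure. Human HepG2 liver cells carried exogenous frog ER-Gal4 chimera; medium included 3 nM 6-alpha-fluorotestosterone; increases versus DMSO analysed.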"}, "[5]": {"biological_target": "GAL4 Transcription Factor (Internal Marker), GAL4 (gene 855828) (UniProt P04386)", "sequence (P04386 whole entry, looked up, the tested form may be a part)": "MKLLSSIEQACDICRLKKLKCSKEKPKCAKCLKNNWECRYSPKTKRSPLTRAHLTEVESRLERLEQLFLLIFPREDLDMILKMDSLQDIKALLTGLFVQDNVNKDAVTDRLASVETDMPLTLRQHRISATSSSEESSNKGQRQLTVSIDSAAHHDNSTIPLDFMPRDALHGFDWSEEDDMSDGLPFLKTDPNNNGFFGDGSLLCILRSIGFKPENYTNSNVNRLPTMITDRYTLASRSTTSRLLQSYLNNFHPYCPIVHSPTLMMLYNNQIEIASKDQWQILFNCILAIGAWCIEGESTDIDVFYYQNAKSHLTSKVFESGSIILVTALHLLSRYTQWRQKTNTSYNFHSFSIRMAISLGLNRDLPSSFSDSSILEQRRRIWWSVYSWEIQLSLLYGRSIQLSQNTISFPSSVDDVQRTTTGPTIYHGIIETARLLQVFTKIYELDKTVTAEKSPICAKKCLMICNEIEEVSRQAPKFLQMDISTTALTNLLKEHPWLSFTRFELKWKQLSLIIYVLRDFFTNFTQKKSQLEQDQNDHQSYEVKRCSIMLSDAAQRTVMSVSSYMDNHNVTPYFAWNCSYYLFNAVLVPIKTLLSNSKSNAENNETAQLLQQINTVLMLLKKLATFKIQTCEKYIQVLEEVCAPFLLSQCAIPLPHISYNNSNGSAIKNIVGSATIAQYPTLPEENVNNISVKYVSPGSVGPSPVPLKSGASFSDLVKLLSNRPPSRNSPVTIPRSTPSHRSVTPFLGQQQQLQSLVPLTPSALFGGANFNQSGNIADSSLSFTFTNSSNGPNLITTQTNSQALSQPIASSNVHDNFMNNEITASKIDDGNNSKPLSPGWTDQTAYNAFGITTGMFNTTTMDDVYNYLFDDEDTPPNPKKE", "assay": "ATG_GAL4_XSP1: Attagene TRANS-FACTORIAL Multi-Species (XSP1) HepG2 Assay for GAL4 Transcription Factor (Internal Marker) (AID 2283789)", "how_it_was_run": "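This background-control endpoint measures GAL4-driven reporter mRNA via RT-PCR and capillary electrophoresis of labelled fragments. Transiently transfected HepG2 cells were treated 24 h, with 3 nM 6-alpha-fluorotestosterone included, and gain-of-signal was fitted against DMSO.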"}, "[6]": {"assay": "ATG_M_19_XSP1: Attagene TRANS-FACTORIAL Multi-Species (XSP1) HepG2 Assay for M19 Transcription Factor (Internal Marker) (AID 2283798)", "how_it_was_run": "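Readout is reporter mRNA induction quantified via RT-PCR, 6-FAM labeling, HpaI digestion and capillary electrophoresis, fitted in the positive direction versus DMSO baseline. Transfected HepG2 cells exposed 24 h, medium including 3 nM 6-alpha-fluorotestosterone.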"}, "[7]": {"assay": "ATG_M_32_XSP1: Attagene TRANS-FACTORIAL Multi-Species (XSP1) HepG2 Assay for M32 Transcription Factor (Internal Marker) (AID 2283799)", "how_it_was_run": "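Reporter transcripts from the M32 internal-control unit measured by RT-PCR, FAM labelling, HpaI digestion and capillary electrophoresis after 24 h compound exposure of transfected HepG2, 3 nM 6-alpha-fluorotestosterone included; DMSO baseline, positive-direction fit.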"}, "[8]": {"biological_target": "Peroxisome proliferator-activated receptor gamma (Homo sapiens) (UniProt P37231)", "sequence (P37231 whole entry, looked up, the tested form may be a part)": "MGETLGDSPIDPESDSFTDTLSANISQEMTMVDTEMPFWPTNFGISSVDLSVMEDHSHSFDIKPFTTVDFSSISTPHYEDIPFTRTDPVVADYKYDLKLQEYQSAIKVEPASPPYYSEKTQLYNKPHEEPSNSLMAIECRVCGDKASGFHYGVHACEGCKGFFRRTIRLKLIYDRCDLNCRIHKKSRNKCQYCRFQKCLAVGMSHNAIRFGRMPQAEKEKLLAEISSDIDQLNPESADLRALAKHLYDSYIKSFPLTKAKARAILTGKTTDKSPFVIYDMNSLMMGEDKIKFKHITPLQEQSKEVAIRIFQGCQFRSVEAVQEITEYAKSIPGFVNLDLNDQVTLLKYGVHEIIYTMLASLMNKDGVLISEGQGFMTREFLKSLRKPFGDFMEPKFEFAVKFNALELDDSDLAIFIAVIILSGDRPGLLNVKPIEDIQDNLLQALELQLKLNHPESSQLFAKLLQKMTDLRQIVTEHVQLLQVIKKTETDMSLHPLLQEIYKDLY", "assay": "ATG_hPPARg_XSP1: Attagene TRANS-FACTORIAL Multi-Species (XSP1) HepG2 Assay for human Peroxisome Proliferator-activated Receptor gamma (PPARg) (AID 2283800)", "how_it_was_run": "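Reporter mRNA induction, measured by RT-PCR with capillary electrophoresis 24 h after dosing, scored as gain over DMSO. Transfected HepG2 cells express exogenous NR-Gal4 chimeras driving GAL4-UAS reporters; medium includes 3 nM 6-alpha-fluorotestosterone.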"}, "[9]": {"test_system": "zebrafish Peroxisome Proliferator-activated Receptor gamma (PPARg), gene 557037", "assay": "ATG_zfPPARg_XSP1: Attagene TRANS-FACTORIAL Multi-Species (XSP1) HepG2 Assay for zebrafish Peroxisome Proliferator-activated Receptor gamma (PPARg) (AID 2283801)", "how_it_was_run": "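Trans-activation readout of chimeric zebrafish PPARg–GAL4 in transiently transfected human HepG2 cells, 24 h chemical exposure (medium includes 3 nM 6-alpha-fluorotestosterone). Reporter transcripts measured by RT-PCR and capillary electrophoresis, fitted as gain over DMSO.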"}, "[10]": {"biological_target": "mouse Peroxisome Proliferator-activated Receptor gamma (PPARg), Pparg (gene 19016) (UniProt P37238)", "sequence (P37238 whole entry, looked up)": "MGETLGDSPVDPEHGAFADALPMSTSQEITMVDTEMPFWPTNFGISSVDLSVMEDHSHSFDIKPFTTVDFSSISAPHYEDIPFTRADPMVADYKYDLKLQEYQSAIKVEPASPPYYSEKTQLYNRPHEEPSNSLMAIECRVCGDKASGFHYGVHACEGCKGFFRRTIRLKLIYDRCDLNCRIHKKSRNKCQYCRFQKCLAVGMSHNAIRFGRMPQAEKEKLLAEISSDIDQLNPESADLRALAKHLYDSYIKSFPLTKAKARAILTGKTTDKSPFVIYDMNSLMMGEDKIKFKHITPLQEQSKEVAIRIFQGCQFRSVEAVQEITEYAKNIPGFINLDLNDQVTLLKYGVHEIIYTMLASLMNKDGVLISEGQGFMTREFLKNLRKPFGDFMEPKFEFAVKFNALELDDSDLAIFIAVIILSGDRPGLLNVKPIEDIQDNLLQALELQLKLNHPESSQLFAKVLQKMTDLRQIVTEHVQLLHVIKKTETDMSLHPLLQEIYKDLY", "assay": "ATG_mPPARg_XSP1: Attagene TRANS-FACTORIAL Multi-Species (XSP1) HepG2 Assay for mouse Peroxisome Proliferator-activated Receptor gamma (PPARg) (AID 2283802)", "how_it_was_run": "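Readout is reporter mRNA induction, measured by RT-PCR with 6-FAM labelling, HpaI digestion and capillary electrophoresis, 24 h post-dose relative to DMSO. Transient multi-reporter transfection of human HepG2 with mouse PPARg–GAL4 fusion; 3 nM 6-alpha-fluorotestosterone included.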"}, "[11]": {"biological_target": "Nuclear receptor subfamily 1 group I member 2 (Mus musculus) (UniProt O54915)", "sequence (O54915 whole entry, looked up, the tested form may be a part)": "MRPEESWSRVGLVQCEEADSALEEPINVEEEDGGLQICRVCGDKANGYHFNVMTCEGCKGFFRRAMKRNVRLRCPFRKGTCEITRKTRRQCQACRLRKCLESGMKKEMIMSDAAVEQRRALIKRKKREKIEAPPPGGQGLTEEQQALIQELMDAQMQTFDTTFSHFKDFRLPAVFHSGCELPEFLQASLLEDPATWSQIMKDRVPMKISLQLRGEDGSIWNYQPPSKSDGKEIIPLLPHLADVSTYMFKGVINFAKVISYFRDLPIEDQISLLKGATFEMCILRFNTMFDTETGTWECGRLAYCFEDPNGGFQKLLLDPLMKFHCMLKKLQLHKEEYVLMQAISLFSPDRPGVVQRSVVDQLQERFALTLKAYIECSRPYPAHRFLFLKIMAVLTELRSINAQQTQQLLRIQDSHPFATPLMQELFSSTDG", "assay": "ATG_mPXR_XSP1: Attagene TRANS-FACTORIAL Multi-Species (XSP1) HepG2 Assay for mouse Pregnane X Receptor (PXR) (AID 2283803)", "how_it_was_run": "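Transiently transfected HepG2 cells expressing a receptor-Gal4 chimera drive a GAL4-UAS reporter; 3 nM 6-alpha-fluorotestosterone included. Reporter mRNA read 24 h post-dose by RT-PCR and capillary electrophoresis; gain of signal relative to DMSO.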"}, "AR (gene 367) [12]": {"biological_target": "AR (gene 367) (UniProt P10275)", "sequence (P10275 whole entry, looked up)": "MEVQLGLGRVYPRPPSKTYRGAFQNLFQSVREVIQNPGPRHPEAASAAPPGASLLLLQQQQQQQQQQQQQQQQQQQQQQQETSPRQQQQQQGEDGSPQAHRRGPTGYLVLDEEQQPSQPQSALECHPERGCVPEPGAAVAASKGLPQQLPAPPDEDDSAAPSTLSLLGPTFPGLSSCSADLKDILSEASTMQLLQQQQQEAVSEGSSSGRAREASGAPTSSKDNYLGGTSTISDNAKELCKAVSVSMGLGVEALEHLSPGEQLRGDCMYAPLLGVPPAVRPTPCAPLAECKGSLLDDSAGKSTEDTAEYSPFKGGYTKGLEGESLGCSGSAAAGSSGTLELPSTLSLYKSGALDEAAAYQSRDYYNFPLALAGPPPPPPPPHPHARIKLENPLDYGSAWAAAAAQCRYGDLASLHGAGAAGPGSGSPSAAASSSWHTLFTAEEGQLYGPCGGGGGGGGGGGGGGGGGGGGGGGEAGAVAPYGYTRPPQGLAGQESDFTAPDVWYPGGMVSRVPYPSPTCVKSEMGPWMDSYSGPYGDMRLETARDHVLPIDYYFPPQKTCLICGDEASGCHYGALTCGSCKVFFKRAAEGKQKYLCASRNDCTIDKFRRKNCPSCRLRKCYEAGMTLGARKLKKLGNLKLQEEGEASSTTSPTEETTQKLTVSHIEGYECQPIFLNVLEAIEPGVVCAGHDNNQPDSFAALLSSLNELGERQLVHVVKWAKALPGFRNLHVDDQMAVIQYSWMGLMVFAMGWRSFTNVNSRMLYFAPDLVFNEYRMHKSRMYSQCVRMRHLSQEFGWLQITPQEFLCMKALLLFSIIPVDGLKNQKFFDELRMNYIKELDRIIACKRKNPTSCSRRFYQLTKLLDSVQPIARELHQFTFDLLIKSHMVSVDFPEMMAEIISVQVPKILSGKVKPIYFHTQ", "assay": "ACEA_AR_agonist_80hr: ACEA Biosciences xCELLigence Real-Time Cell Analysis on Androgen Receptor Agonism for Proliferation (AID 2283783);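 note: hits increase impedance growth signal above DMSO baseline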", "how_it_was_run": "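Eight concentrations, 1:4 serial dilution from a 100 uM final top, in biological duplicate. Impedance-based real-time growth of 22Rv1 cells after overnight baseline, recorded hourly and read at 80 hours. Controls: testosterone, MG132, assay media.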"}, "[13]": {"assay": "ACEA_AR_agonist_AUC_viability: ACEA Biosciences xCELLigence Real-Time Cell Analysis on Androgen Receptor Agonism for Viability (AID 2283775)", "how_it_was_run": "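22Rv1 cells; impedance growth kinetics; 8-pt 1:4 dilutions from 100 uM top final, ≤0.5% DMSO; n = 2; 80 h read; AUC viability, loss-of-signal vs DMSO.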"}, "[14]": {"assay": "ACEA_AR_antagonist_AUC_viability: ACEA Biosciences xCELLigence Real-Time Cell Analysis on Androgen Receptor Antagonism for Viability (AID 2283776);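 note: hits lower the growth signal relative to DMSO meaning cytotoxicity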", "how_it_was_run": "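Real-time electrical impedance tracks 22Rv1 proliferation after continuous compound exposure (top 100 uM final, 1:4 steps, 8 concentrations). The 80 h area-under-curve serves as the cytotoxicity readout relative to DMSO.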"}, "[15]": {"assay": "ACEA_ER_AUC_viability: ACEA Biosciences xCELLigence Real-Time Cell Analysis on Estrogen Receptor Agonism for Viability (AID 2283782);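 note: hit means loss of impedance signal meaning reduced cell growth or viability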", "how_it_was_run": "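Viability endpoint: reduced impedance area under the curve relative to DMSO, recorded by real-time electrode sensing over ~80 h of continuous exposure. Duplicate plates of T47D in hormone-depleted medium; eight concentrations, 1:4 dilutions, 100 uM maximum.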"}, "[16]": {"biological_target": "Luciferin 4-monooxygenase (Photinus pyralis) (UniProt P08659)", "sequence (P08659 whole entry, looked up)": "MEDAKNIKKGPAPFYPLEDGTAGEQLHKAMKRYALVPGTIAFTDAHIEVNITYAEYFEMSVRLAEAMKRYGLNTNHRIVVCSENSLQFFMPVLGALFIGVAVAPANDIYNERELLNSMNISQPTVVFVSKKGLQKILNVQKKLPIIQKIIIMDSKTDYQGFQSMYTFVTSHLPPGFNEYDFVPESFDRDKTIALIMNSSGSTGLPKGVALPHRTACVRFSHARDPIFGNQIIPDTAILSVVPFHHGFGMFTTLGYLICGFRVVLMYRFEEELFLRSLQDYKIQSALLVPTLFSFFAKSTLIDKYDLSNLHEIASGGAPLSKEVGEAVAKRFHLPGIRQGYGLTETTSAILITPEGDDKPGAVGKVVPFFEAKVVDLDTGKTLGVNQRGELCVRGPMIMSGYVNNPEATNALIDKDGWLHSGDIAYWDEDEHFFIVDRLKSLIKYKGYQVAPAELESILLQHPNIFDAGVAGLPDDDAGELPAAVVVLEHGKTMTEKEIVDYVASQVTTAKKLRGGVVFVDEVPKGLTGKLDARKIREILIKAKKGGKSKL", "assay": "CCTE_Simmons_QuantiLum_inhib_2: CCTE's Firefly Luciferase Inhibition Assay, Simmons Lab (AID 2283767);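 for AC50: potency for inhibitors that lower luciferase luminescence relative to DMSO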", "how_it_was_run": "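Eight test concentrations, 5 nM up to 87.5 uM final, preincubated 30min at 37C in the dark with purified luciferase (0.5% DMSO final). Detection reagent (150uM D-luciferin, 147uM dATP, 75uM CoA, pH 7.8) injected per well before kinetic luminescence read; three replicates.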"}, "AR (gene 367) [17]": {"biological_target": "AR (gene 367) (UniProt P10275)", "assay": "ACEA_AR_antagonist_80hr: ACEA Biosciences xCELLigence Real-Time Cell Analysis on Androgen Receptor Antagonism for Proliferation (AID 2283787);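 note: hits lower the impedance growth signal relative to DMSO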", "how_it_was_run": "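Impedance-based real-time growth of 22Rv1 prostate cells, read 80 h after dosing. Eight concentrations, 1:4 series, top 100 uM final (0.5% DMSO), n = 2; signal decrease scored against DMSO.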"}},
  "note": "Inconclusive results are not listed. Activity calls are given as the source filed them. Rule for the calls: active = hit-call score of the fitted dose curve at least 0.9, where 1 is the maximum; inconclusive = response in the unintended direction; inactive = score below 0.9.",
  "data": [
    {"smiles": "CC(C)(C)c1cc(O)c(C(C)(C)C)cc1O", "values": [
      {"measurement": "outcome", "setting": "[1]", "result": "inactive"},
      {"measurement": "outcome", "setting": "[2]", "result": "inactive"},
      {"measurement": "AC50", "setting": "[3]", "result": "186 µM (active)"},
      {"measurement": "outcome", "setting": "[4]", "result": "inactive"},
      {"measurement": "outcome", "setting": "[5]", "result": "inactive"},
      {"measurement": "outcome", "setting": "[6]", "result": "inactive"},
      {"measurement": "outcome", "setting": "[7]", "result": "inactive"},
      {"measurement": "AC50", "setting": "[8]", "result": "160 µM (active)"},
      {"measurement": "outcome", "setting": "[9]", "result": "inactive"},
      {"measurement": "AC50", "setting": "[10]", "result": "100 µM (active)"},
      {"measurement": "outcome", "setting": "[11]", "result": "inactive"}
    ]},
    {"smiles": "CCOc1ccc2c(c1)C(C)=CC(C)(C)N2", "values": [
      {"measurement": "outcome", "setting": "AR (gene 367) [12]", "result": "inactive"}
    ]},
    {"smiles": "NCC1(Cc2noc(=O)[nH]2)CCCCC1", "values": [
      {"measurement": "outcome", "setting": "[13]", "result": "inactive"},
      {"measurement": "outcome", "setting": "[14]", "result": "inactive"}
    ]},
    {"smiles": "CCc1c(C(=O)NN2CCCCC2)nn(-c2ccc(Cl)cc2Cl)c1-c1ccc(Br)cc1", "values": [
      {"measurement": "AC50", "setting": "[13]", "result": "12.7 µM (active)"},
      {"measurement": "AC50", "setting": "[14]", "result": "10.8 µM (active)"}
    ]},
    {"smiles": "CC(CO)OC(C)CO", "note": "(configuration not stated) (tested in a mixture with another compound)", "values": [
      {"measurement": "outcome", "setting": "[13]", "result": "inactive"}
    ]},
    {"smiles": "c1cc(-c2ccncc2)ccn1", "values": [
      {"measurement": "outcome", "setting": "[13]", "result": "inactive"},
      {"measurement": "outcome", "setting": "[14]", "result": "inactive"}
    ]},
    {"smiles": "CC(=O)C(C)=CC1C(C)=CCCC1(C)C", "note": "(configuration not stated)", "values": [
      {"measurement": "outcome", "setting": "[13]", "result": "inactive"},
      {"measurement": "AC50", "setting": "[14]", "result": "9.92 µM (active)"}
    ]},
    {"smiles": "Clc1cc(Cl)c(Cl)cc1Cl", "values": [
      {"measurement": "outcome", "setting": "[13]", "result": "inactive"},
      {"measurement": "outcome", "setting": "[14]", "result": "inactive"},
      {"measurement": "outcome", "setting": "[15]", "result": "inactive"}
    ]},
    {"smiles": "NS(=O)(=O)c1cc2c(cc1Cl)NCNS2(=O)=O", "values": [
      {"measurement": "outcome", "setting": "[13]", "result": "inactive"},
      {"measurement": "outcome", "setting": "[14]", "result": "inactive"}
    ]},
    {"smiles": "Cc1cccc(C)c1O", "values": [
      {"measurement": "outcome", "setting": "[16]", "result": "inactive"},
      {"measurement": "outcome", "setting": "[14]", "result": "inactive"},
      {"measurement": "outcome", "setting": "[15]", "result": "inactive"},
      {"measurement": "outcome", "setting": "AR (gene 367) [12]", "result": "inactive"}
    ]},
    {"smiles": "Cc1nc(C)nc(N2C[C@@H](C)N(c3ccnc([C@@H](C)O)n3)[C@@H](C)C2)n1", "values": [
      {"measurement": "outcome", "setting": "[13]", "result": "inactive"},
      {"measurement": "outcome", "setting": "[14]", "result": "inactive"}
    ]},
    {"smiles": "O=C(OCCCCCOC(=O)c1ccccc1)c1ccccc1", "values": [
      {"measurement": "AC50", "setting": "[13]", "result": "90.1 µM (active)"},
      {"measurement": "AC50", "setting": "[14]", "result": "77.9 µM (active)"}
    ]},
    {"smiles": "Cc1ccc2ncccc2c1", "values": [
      {"measurement": "outcome", "setting": "[13]", "result": "inactive"},
      {"measurement": "outcome", "setting": "[14]", "result": "inactive"}
    ]},
    {"smiles": "Nc1ccc2c(c1)C(=O)c1ccccc1C2=O", "values": [
      {"measurement": "outcome", "setting": "[13]", "result": "inactive"},
      {"measurement": "AC50", "setting": "[14]", "result": "14.1 µM (active)"}
    ]},
    {"smiles": "Cc1cc(NC(=O)C(=O)O)cc(C)c1Oc1ccc(O)c2c1CCC2", "values": [
      {"measurement": "AC50", "setting": "[16]", "result": "79.3 µM (active)"},
      {"measurement": "outcome", "setting": "[14]", "result": "inactive"},
      {"measurement": "outcome", "setting": "AR (gene 367) [12]", "result": "inactive"},
      {"measurement": "outcome", "setting": "AR (gene 367) [17]", "result": "inactive"}
    ]}
  ]
}
